The campaign covered roughly 220,000 compounds. About 3,300 (1.5%) were called active. What follows is part of a selection rich in actives, with near analogues and random picks from the rest. A number with no mark means an inactive call.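 How the source made its calls: active means compounds that cut the protein-peptide binding signal by more than 50% relative to plate controls in a single-dose test; inactive means the rest.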

Broadly, the inhibition is the drop in the measured response relative to a control, in per cent.

The assay deals with Induced myeloid leukemia cell differentiation protein Mcl-1 (Homo sapiens) (UniProt Q07820). The assay is described as follows: Mcl-1/Noxa binding inhibitors, primary screen, biochemical, TR-FRET, 1536-well (AID 1022).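 Further: His-tagged Mcl-1 with rhodamine Noxa BH3 peptide and terbium anti-His antibody; 0% = Mcl-1 plus Noxa peptide wells and 100% = peptide-only wells.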 To be noted: TR-FRET Mcl-1/Noxa peptide binding, 2 h; at 21.7 µM; stronger effect = higher value.
Sequence of Induced myeloid leukemia cell differentiation protein Mcl-1 (Homo sapiens) (Q07820 whole entry, looked up): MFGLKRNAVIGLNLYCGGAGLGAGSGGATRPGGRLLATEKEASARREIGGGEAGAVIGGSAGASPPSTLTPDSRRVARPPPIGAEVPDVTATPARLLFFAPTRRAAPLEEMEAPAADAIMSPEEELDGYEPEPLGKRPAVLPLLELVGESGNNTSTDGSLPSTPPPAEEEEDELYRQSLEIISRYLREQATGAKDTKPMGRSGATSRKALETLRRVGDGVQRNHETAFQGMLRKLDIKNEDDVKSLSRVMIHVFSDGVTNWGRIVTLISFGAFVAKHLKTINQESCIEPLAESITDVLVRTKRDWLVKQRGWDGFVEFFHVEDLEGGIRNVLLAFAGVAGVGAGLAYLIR
Regarding `CCN(CC)c1ccc(/C=N/NC(=O)c2cnccn2)c(O)c1`, the inhibition was 15.6%. To `CC1CCN(c2ccc([N+](=O)[O-])c(SCCO)c2)CC1` belongs -16%. The result for `Cc1cc(C(=O)Nc2ccccc2N2CCOCC2)c2ccccc2n1` reads -3.21%; that for `c1ccc2sc(NN=C3CCCC3)nc2c1`, 5.28%. In the case of `COc1cc(C(=S)NC2CCCCC2)ccc1O`, the inhibition was 14.7%. Turning to `O=C(Nc1n[nH]c(C(F)(F)F)n1)c1cccs1`, the inhibition was 1.44%. The result for `NC(=O)c1c(Nc2nc3c(F)cccc3s2)sc2c1CCCC2` reads 94.4% (active). The result for `O=C1CCCC(O)=C1N=Nc1ccc2ncsc2c1` reads 62.8% (active); that for `COc1ccc2nc(NC(=O)c3ccc(Br)s3)sc2c1`, 15.7%. The result for `Fc1ccccc1N=C1Nc2cccc3cccc1c23` reads 16.1%. In the case of `Cc1nn(Cc2ccc(Cl)cc2)c(Cl)c1/C=N/NC(=O)CNc1ccccc1F`, the inhibition was 5.98%. As to `CC(C)(C)c1cc(C(=O)NN)n(Cc2ccc(Cl)cc2Cl)n1`, the inhibition is -5.62%. Take `CCc1ccc2nc3sc(C(=O)Nc4nnc(CC)s4)c(N)c3cc2c1`: the inhibition is 90.1% (active).

As to `CCOC(=O)c1cn[nH]c1NC(=S)Nc1ccccc1`, the inhibition is 18.3%.

As to `Cc1ccc(-c2nn(-c3ccccc3)cc2/C=C/C(=O)Nc2cccc(S(N)(=O)=O)c2)cc1`, the inhibition is 7.42%. The result for `COc1cccc(C2Nc3cccc4cccc(c34)N2)c1` reads 34.5%. To `COC(=O)c1ccc(COc2ccc(/C=N/NC(=O)C(=O)Nc3ccc(OC)cc3)cc2OC)o1` belongs -4.48%; to `Cc1ccc(SCC(=O)c2sc(-c3ccccc3)nc2C)cc1`, 12%. To `COc1cc(/C=N/NC(=O)c2cc(C)n(-c3ccc(F)cc3)c2C)cc(OC)c1O` belongs 47.1%; to `COc1ccc(N2CCC(CNC(=S)Nc3c(C)cccc3C)C2)cc1` (centres undefined), 17.1%; to `CCN1C(=O)/C(=c2\s/c(=C3\Sc4ccccc4N3C)c(=O)n2C)N(C)C1=S`, 46.4%. Take `Oc1ccc(N=Nc2nccs2)c(O)c1`: the inhibition was -33.2%. The result for `O=C(Nc1ccc(F)cc1)N1CCN(c2ccc(F)cc2)CC1` reads -20.8%; that for `CN(C)S(=O)(=O)c1cccc(-c2nn(-c3ccccc3)cc2/C=C2\SC(=S)N(CC(=O)O)C2=O)c1`, 74.1% (active). The result for `Cc1ccc(C(=O)NNC2=Nc3cc([N+](=O)[O-])ccc3OC2)cc1` reads 8.97%. To `Cc1ccc(N=Nc2c(C)[nH]n(-c3ccccc3)c2=O)cc1` belongs 23.8%; to `O=S(=O)(c1ccc(Cl)cc1)N1CCCN(c2ccc(C(F)(F)F)cn2)CC1`, 15.1%.

As for `CC(C)c1ccc2c(c1)c(SC(C)(C)C)c(CC(C)(C)C(=O)O)n2Cc1ccc(Cl)cc1`, the inhibition is 68.7% (active). Take `COc1ccc(C(=O)C2CCCN(Cc3ccc4nonc4c3)C2)c(C)c1` (centres undefined): the inhibition was 0.59%. To `O=C(COc1ccccc1[N+](=O)[O-])N/N=C/c1ccc[nH]1` belongs -5.33%; to `O=c1oc2ccccc2cc1-c1csc(Nc2ccc(O)cc2)n1`, 101% (active). Turning to `Cc1ccc(NNC(=O)c2c(F)cccc2Cl)cc1Cl`, the inhibition is 0.81%. For `COc1ccc(Cl)cc1C(=O)Nc1ccc(N(C)C(C)=O)cc1`, the inhibition was 15.3%.

Take `Cc1nc(-c2ccc(Cl)cc2)sc1C(=O)CBr`: the inhibition was 61% (active). Consider `CC(=O)NC(CC(=O)Nc1nccs1)c1ccccc1` (centres undefined), for which the inhibition was -8.98%. The result for `Cn1cnc(S(=O)(=O)Nc2ccc3c(c2)OCCO3)c1` reads -2.52%. For the molecule `CC(C)CCN1NC2(CCC(C)CC2)NC1=S` (centres undefined), the inhibition is 10.8%. The result for `Cc1occc1C(=O)NNC(=S)NCC(C)C` reads -22.4%; that for `COCCNC(=O)Nc1ccc2nc(-c3ccco3)c(-c3ccco3)nc2c1`, 107% (active); that for `COc1ccc(COCC(O)CN2CCC(C(N)=O)CC2)cc1` (centres undefined), 4.43%. As for `O=C(Nc1ccc(F)cc1F)N1CCCN(CCOc2ccccc2)CC1`, the inhibition was 9.38%. Turning to `CCOc1ccc(N=C2NC(=O)S/C2=C\c2ccc(O)cc2)cc1`, the inhibition was 98.8% (active). To `FC(F)(F)c1ccc(-n2cn[nH]c2=S)cc1` belongs -8.38%; to `Nc1nnn(CC(=O)N/N=C/c2ccccc2)n1`, -7.14%; to `Cc1cc(OCC(=O)NC2CCN(C)CC2)ccc1[N+](=O)[O-]`, 55.3% (active).

On to `COc1ccc(/C=N/Nc2nc3ccccc3o2)cc1OC`, for which the inhibition was -2.8%. The result for `COc1ccc(NC(=O)Nc2ccc3nsnc3c2)cc1` reads 20.7%. The result for `N#Cc1c(N2CCCCC2)nc(N)c2c(N)nc(SCC(=O)O)cc12` reads 57.7% (active); that for `CCN(CC)N=Nc1cccc(NC(C)=O)c1`, 52.4% (active); that for `COc1ccc(CC(=O)NCC(=O)N/N=C/c2cc(Br)ccc2OC)cc1`, 0.9%. To `COc1ccc(N2C(=O)c3ccccc3NC2c2ccc(OC)c(CN3CCOCC3)c2)cc1` (centres undefined) belongs 7.79%; to `Cc1ccc(C(=O)Nc2cccc3ncccc23)cc1[N+](=O)[O-]`, 10.6%; to `CC1CN(c2nc(Nc3ccccc3)nc(N)c2[N+](=O)[O-])CC(C)O1` (centres undefined), -24.5%.

Consider `Brc1ccc(-c2nnc(-c3ccccc3)o2)o1`, for which the inhibition was 8.68%. Turning to `S=c1[nH]nc(-c2cccnc2)n1/N=C/C(Cl)=C\c1ccccc1`, the inhibition is 32.3%. The result for `COC(=O)c1cc(N2CCNCC2)nc2ccccc12` reads -2.31%; that for `CCc1cc(C(=O)c2ccc(OC)cc2)c(NC(=O)CN2CCN(C)CC2)s1`, 0.41%.

`Cc1ccc(C2Nc3ccccc3C(=O)N2CCN2CCNC2=O)cc1` (centres undefined): the inhibition is -12.9%. The result for `COc1ccc(CCNC(=O)C(Sc2ccccn2)c2ccccc2)cc1OC` (centres undefined) reads -11.6%.

Values taken from PubChem BioAssay AID1022 (Emory University Molecular Libraries Screening Center, 2008).
